Hits are enriched below; roughly 28% of the tested compounds scored in any of these assays.
CYP2C19 activ: increases human CYP2C19 enzyme activity. AID 1025. P33261. recombinant CYP2C19, luciferin-H EGE luminescence; hits give high values; 0 = fully inhibited enzyme, 1 = untreated enzyme. 96,000 tested, under 10 active. activation factor at 5 µM;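 active means activation factor of at least 2 at 5 µM in the primary screen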
CYP2C9 act: CYP2C9 (human) activation | 1.4% of 96,000 active | P11712 | recombinant CYP2C9, luciferin-H conversion, luminescence; hits give high values; factor 1 = untreated enzyme, 0 = blocked | activation factor at 5 µM;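 active means activation factor of 2 or more for CYP2C9 at a 5 µM dose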
Target sequence (P11712 whole entry, looked up): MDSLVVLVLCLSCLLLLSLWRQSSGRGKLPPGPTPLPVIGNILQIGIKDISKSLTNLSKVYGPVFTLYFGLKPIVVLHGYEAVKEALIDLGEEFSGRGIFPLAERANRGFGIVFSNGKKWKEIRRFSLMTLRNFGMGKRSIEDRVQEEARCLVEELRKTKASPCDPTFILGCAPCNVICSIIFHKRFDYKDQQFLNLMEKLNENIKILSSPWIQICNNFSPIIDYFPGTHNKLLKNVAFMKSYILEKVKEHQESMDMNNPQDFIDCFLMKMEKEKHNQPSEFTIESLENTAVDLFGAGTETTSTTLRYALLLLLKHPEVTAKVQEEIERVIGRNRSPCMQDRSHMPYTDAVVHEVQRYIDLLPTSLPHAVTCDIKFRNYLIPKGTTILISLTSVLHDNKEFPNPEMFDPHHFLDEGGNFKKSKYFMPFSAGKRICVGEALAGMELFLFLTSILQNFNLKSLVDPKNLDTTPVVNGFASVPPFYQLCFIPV
CYP2C9 inhib: human CYP2C9 inhibition; CYP2C9 Supersomes, luciferin-H conversion, luminescence; inhibition, % at 5 µM; 20% of 96,000 active;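 active means blocking of liver enzyme CYP2C9 beyond about 50% at 5 µM, limit read from the data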
PLK1 inh: inhibitors of human PLK1 kinase | P53350 | recombinant PLK1 kinase, TR-FRET peptide phosphorylation | inhibition, % at 10 µM | 0.53% of 97,000 active | AID 619;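 active means inhibition of 50% or more in the single-concentration screen; inactive means inhibition below 50%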
PLK1 PBD inh: Plk1 (human) PBD binding inhibition; P53350; Plk1 PBD phosphopeptide binding, fluorescence polarization; inhibition, %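 (tested at about 20 µM)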; 0.13% of 97,000 active; AID 693; in the data active means inhibition above about 34%, passing the limit was not always enough
CYP2C19 inh: inhibitors of human CYP2C19; inhibition, % at 5 µM; AID 778; 21% of 96,000 active; CYP2C19 Supersomes, luciferin-H EGE luminescence, 30 min; P33261;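 active means CYP2C19 inhibition above a set limit at 5 µM in the primary screen, cut at about 50% in these data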
Of the large screens only hits and unclear results are named; the others gave an inactive call.

Cc1ccc(CNC(=O)C2CCCN(S(=O)(=O)c3c(C)n[nH]c3C)C2)cc1 (stereo not given)	CYP2C19 inh 70.6
NC(=O)SCC(=O)Nc1cccc(Cl)c1	none
CCOC(=O)C(C)Sc1nc2c(c(=O)[nH]c(=O)n2C)n1CCc1ccccc1 (stereo not given)	CYP2C9 inhib 51.5
COC(=O)c1[nH]c2ccc(Br)cc2c1NC(=O)CN1CCN(C2CCCCC2)CC1	none
Cc1ccc(OCc2nc(C#N)c(NCc3ccco3)o2)cc1	CYP2C9 inhib 100, CYP2C19 inh 90
CC1CCc2c(sc(NS(=O)(=O)c3ccccc3)c2C(=O)OC(C)C)C1 (stereo not given)	none (no result: CYP2C19 activ, CYP2C9 act, CYP2C9 inhib, CYP2C19 inh)
O=C(Nc1cnccn1)c1cccs1	none (no result: PLK1 inh, PLK1 PBD inh)
CC(C)c1nnc(NC(=O)CCC(=O)NCc2ccco2)s1	none
O=C(Cc1coc2ccc3ccccc3c12)N1CCc2ccccc21	none
Cc1cccc(OCCCC(=O)NC(C)C)c1	none
Cc1noc(C)c1COc1cccc(C(=O)NCc2cccc(Cl)c2)c1	CYP2C9 inhib 51.5
CCn1ncc(/C=N\NC(=O)c2cc(-c3ccc(C)cc3C)nc3ccccc23)c1C	CYP2C9 inhib 97, CYP2C19 inh 90
O=C(Nc1ccc2c(c1)OCCO2)C1CCCN(S(=O)(=O)c2cccs2)C1 (stereo not given)	none
COc1cc(C)c(Cl)c(C)c1S(=O)(=O)NCc1ccc2c(c1)OCO2	none
CCOC(=O)c1sc(C(=O)OCC)c(OCCO)c1OCCO	none
O=C(Cc1ccccc1)Nc1nonc1NC(=O)c1ccccc1	CYP2C9 inhib 70
COc1ccc(-n2nc(C(=O)NCC(=O)NCC3CCCO3)c3ccccc3c2=O)cc1Cl (stereo not given)	CYP2C9 inhib 60
NC(=O)c1c(NC(=O)c2ccccc2)sc2c1CCc1ccccc1-2	none
CC(=O)Nc1cccc(NC(=O)CSc2ncc(-c3ccc(Cl)cc3)n2Cc2ccco2)c1	none
Cc1ccccc1C(=O)N1CCN(c2ccc([N+](=O)[O-])c(NCc3ccco3)c2)CC1	none
Cc1ccc(S(=O)(=O)N2CCOCC2)cc1NC(=O)c1cc2c(s1)CCC2	CYP2C9 inhib 63.8, CYP2C19 inh 51.9
COc1ccc(S(=O)(=O)N2CCC(C(=O)Nc3cccc(C(C)=O)c3)CC2)cc1	none (no result: CYP2C19 activ, CYP2C9 act, CYP2C9 inhib, CYP2C19 inh)
CCCCOc1ccc(NC2=NC3(CCCC3)N=C(N)N2)cc1	none
Cc1ccc(C(NC(=O)N2CCOCC2)=C(Cl)Cl)cc1F	none
CC(=O)NC1C(c2nc3ccccc3s2)=C(c2ccccc2)C(=O)N1c1ccc(C)cc1 (stereo not given)	none
COc1cc(OC)cc(OCC(O)Cn2cnc3cc(C)c(C)cc32)c1 (stereo not given)	CYP2C9 inhib 57, CYP2C19 inh 85
CC1=C(C(=O)Nc2ccccc2)C(c2ccco2)C(C#N)=C(SCC(=O)Nc2cccc(C)c2C)N1 (stereo not given)	CYP2C9 inhib 72, CYP2C19 inh 72
O=C(O)c1cc(C2CC2)nn1-c1ccccc1	none
Cc1cc(C)c2nc(SCC(=O)Nc3ccc(S(=O)(=O)N4CCCC4)cc3)c(C)cc2c1	CYP2C9 inhib 88
CCC(=O)Nc1cc(C(=O)OCC(=O)c2ccccc2Cl)ccc1C	CYP2C9 act 2.1
O=c1cc2c(nn1Cc1cccc(Cl)c1)-c1ccccc1CC2	CYP2C9 inhib 100, CYP2C19 inh 84
CCc1nnc(NC(=O)CSc2nnnn2C)s1	none (no result: CYP2C19 activ, CYP2C9 act, CYP2C9 inhib, CYP2C19 inh)
COc1ccc(NC(=O)C2=C(C)C(=O)OC23CCC(C)CC3)c(OC)c1 (stereo not given)	CYP2C9 inhib 76.7, CYP2C19 inh 87.1 (no result: PLK1 inh, PLK1 PBD inh)
Cc1ccc(S(=O)(=O)N2CCOCC2)cc1C(=O)Nc1ccccn1	none
COc1cc(C(=O)NCCC(C)C)c([N+](=O)[O-])cc1OC	none
CC1=C(C(=O)NC(C)C)C2(CCC(C)CC2)OC1=O (stereo not given)	none (no result: CYP2C19 activ, CYP2C9 act, CYP2C9 inhib, CYP2C19 inh)
O=C(NCCc1ccc(Cl)cc1)C1CCN(S(=O)(=O)N2CCC3(CC2)OCCO3)CC1	CYP2C19 inh 76.7
C=CCn1c(SCCC(=O)O)nc2c1c(=O)n(C)c(=O)n2C	none
CCN(CC)CCOc1ncnc2c1oc1ccccc12	CYP2C19 inh 65.9
COc1ccc(CCC(C)Nc2cccc(F)c2)cc1 (stereo not given)	none
COc1ccccc1OCc1nc(C#N)c(NCc2ccco2)o1	CYP2C9 inhib 80, CYP2C19 inh 74
CCn1c(C(Cc2ccccc2)NC(=O)COC)nc2ccccc21 (stereo not given)	CYP2C19 inh 81
c1ccc(CCn2nnnc2CN2CCc3ccccc32)cc1	CYP2C9 inhib 86.3, CYP2C19 inh 97.8
Clc1ccc(Cn2ncc3c(NCc4ccccc4)ncnc32)cc1	none

Source: PubChem (several laboratories)
